Structures are written as SMILES. Several values for one entry are separate records, joined by “and”; a condition that tells them apart may be missing. Equal entries are not always repeated. About 83,000 compounds went through this panel and 20% of them were active in at least one assay; those are over-represented in the sample as a whole.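 Cell lines were cultured in 96-well plates, exposed to a single compound concentration, and assessed for percent growth 48 hours later.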 Activity calls are given as the source filed them. Rule for the calls: active = growth percent below 10; inactive = the rest.

This test concerns MDA-MB-468 breast. As to the kind of experiment: NCI-60 one-dose screen, 48 h (100 = growth as untreated, 0 = no growth, -100 = all killed). The following applies: 10 µM unless noted.
With `CC(/C=N/NC(=O)c1cc(-c2ccco2)[nH]n1)=C\c1ccccc1`, the growth is 117% (inactive).
On to `Cc1nn(-c2ccccc2)c2nc3nc4c(c(N)c3c(-c3ccc(Cl)cc3)c12)CCC4`, for which the growth was 99.3% (inactive).
`NC(=S)N/N=C/c1ccc(OC(=O)COc2cc(Cl)c(Cl)cc2Cl)cn1`: the growth was -0.374% (active).
Consider `CCCCc1c(CCC)c(=N)c2ccccc2n1C`, for which the growth is 74.2% (inactive).
Take `N#Cc1c(-c2ccccc2)[nH]c2ncc(-c3ccccc3)n2c1=O`: the growth was 91.8% (inactive).
Consider `Cn1cc(-c2csc(-c3c[nH]c4ncccc34)n2)c2cc(F)cnc21`, for which the growth is -16% (active).
Take `C#C[C@]1(O)CC[C@H]2[C@@H]3CC=C4c5sc(Nc6cc(Cl)ccc6OC)nc5CC[C@]4(C)[C@H]3CC[C@@]21C`: the growth was 4.64% (active).
`CS(=O)c1nccc(-c2c(-c3ccc(F)c(OCc4ccccc4)c3)nc3sccn23)n1` (stereo not drawn): the growth is -19.4% (active).
For `COc1ccc(-c2cc(-c3cc(OC)ccc3OC)[nH]c(=O)c2C#N)cc1`, the growth was 37.9% (inactive).
For `c1ccn2nnnc2c1` the value was 107% (inactive).
The result for `Oc1cccc(-c2nc(-c3n[nH]c(=S)n3-c3ccccc3)cc3c2[nH]c2ccccc23)c1` reads 9.85% (active).
Consider `Cc1ccc(C2=C/C(=C/c3ccc(Br)cc3)C(=O)N2CCc2ccc(S(N)(=O)=O)cc2)cc1`, for which the growth was 92.7% (inactive).
For the compound `O=C(/C=C/c1cccc(O)c1)c1cccc(-n2cc(-c3ccccc3)[nH]c2=O)c1`, the growth was 73.4% (inactive).
The result for `COC(=O)c1c(C)nc(C)c2c1C(=O)C=C(NCc1ccccc1)C2=O` reads 53.9% (inactive); that for `COc1ccc(/C=C2\CCC3C(CCCC34OCCO4)C2=O)cc1` (stereo not drawn), 70.5% (inactive); that for `O=c1oc2ccc(I)cc2c(=O)n1-c1ccc(Cl)cc1F`, 0.339% (active).
For the compound `CC(C(=O)O)n1cc(C#N)c(=O)[nH]c1=O` (stereo not drawn), the growth is 103% (inactive) and 107% (inactive).
In the case of `CC(C)[N+](C)(CCOC(COc1ccccc1)COc1ccccc1)C(C)C`, the growth is 12.8% (inactive).
The result for `CC(=O)NC1C(O[C@H]2C[C@H]3[C@@H]4CC=C5C[C@@H](O)CC[C@]5(C)[C@H]4CC[C@]3(C)[C@H]2[C@H](C)C(=O)CCC(C)C)OCC(O)C1O` (stereo partly drawn) reads 51.6% (inactive).
With `NCCCc1nnc(CCC(=O)c2nc3ccccc3[nH]2)o1`, the growth was 107% (inactive).
In the case of `O=S(=O)(NCCCNc1nccc(-c2[nH]c(-c3ccccc3)nc2-c2ccc(F)c(O)c2)n1)c1ccccc1`, the growth was 88.3% (inactive).
As for `CC(=O)N1N=C(c2cccc(Nc3ccncc3)c2)CC1c1ccccc1` (stereo not drawn), the growth was 79.8% (inactive).
Take `O=C(O)/C=C/C(=O)NCc1ccccc1`: the growth is 101% (inactive).
For the compound `CC(=O)[C@@H]1CC[C@]2(C(=O)O)CC[C@]3(C)[C@H](CC[C@@H]4[C@@]5(C)Cc6c([nH]c7ccccc67)C(C)(C)[C@@H]5CC[C@]43C)[C@@H]12`, the growth was 82% (inactive).
As to `Cc1nc(-c2ccccc2O)ccc1C(=O)N=Nc1c(O)[nH]c2ccc(Br)cc12`, the growth is 90.2% (inactive).
With `COc1cc2c(c(OC)c1OC)CCC(c1cccc(NC(=O)c3ccc(Br)cc3)c1)O2` (stereo not drawn), the growth was 35.8% (inactive).
For `CCN(CC)c1ccc(/C=N/NC(=O)CSc2nc3ccccc3c(=O)n2Cc2ccc(S(N)(=O)=O)cc2)c(O)c1` the value was -11% (active).
As to `COc1ccc(/C=C(\C#N)c2cc3ccccc3n2S(C)(=O)=O)cc1`, the growth was 69.3% (inactive).

Source of the values: PubChem BioAssay (NCI).
